Chronic BCR inh – chronic active BCR signaling inhibition; ABC-DLBCL IkBa-CBG/CBR reporter, luminescence ratio, 4 h; Potency, µM (doses to about 46.1 µM), for inactives: top-dose activity change, negative = inhibition, hits mostly inhibitors; hit rate 0.05% among 340,000; active means well fitted inhibition curve with a large enough effect in the signal ratio, with a control signal flat, not every such curve was filed as active; inconclusive means small, poorly fitted or top-dose-only effect, or effect the other way, or a change in a side signal; the % refers to the signal ratio;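 further: plate controls were basal doxycycline-induced cells for no effect and cells given 10 µM MG132 for full effect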
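Concentration-response series (up to 46 uM) were applied to TMD8 dual-reporter cells for 4 h at 37C with doxycycline. Green/red ratio, after filter-overlap correction, defined %Activity; red signal alone was normalised to basal cells and zero luminescence.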
FUS suppressor – rescues growth of FUS-expressing yeast; S. cerevisiae FUS-expressing, growth rescue, OD600, 24 h; Potency, µM (series often up to 76.6 µM), usual class: activators; hit rate 0.24% among 390,000; AID 1347120;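 further: plate controls were DMSO vehicle for no effect and reference control for full effect; nearly all actives have a fitted effect of over 55% in size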
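Read-out: OD at 600 nm after 24hr at 30C, reporting rescue of FUS-induced yeast toxicity. Cells at OD 0.005 in galactose (2%) minimal medium; compounds tested in a dilution series; CP55940 titration from 92uM final as control.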
TDP43 rescue – TDP-43 toxicity inhibition in yeast; TDP-43 expressing yeast growth rescue, BacTiter-Glo, 24 h; hit rate 1.8% among 410,000; AID 652104; Potency, µM (doses to about 46.1 µM), without a hit: at the highest dose growth rescue (activation), usual class: activators; further: % of control where 0% means no effect; nearly all actives have a fitted effect of over 50% in size
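Growth rescue of TDP-43-toxic yeast measured as ATP luminescence (BacTiter-Glo). Cells grown to mid-log in raffinose, induced in galactose at OD600=0.02, exposed to compound 24 hr at 30 deg C.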
uPA generation – cell surface uPA generation inhibition | cell surface uPA generation assay, qHTS | Potency, µM (top dose mostly 38.3 µM), for inactives: top-dose activity change, negative = inhibition, actives largely listed as inhibitors | hit rate 0.31% among 330,000 | AID 540303; active means well fitted inhibition curve with a large enough effect; inconclusive means small, poorly fitted or top-dose-only effect; inactive means no such curve, though single readings can be large or run the other way; tested in mouse RAW 264.7 cells; further: on the % scale 0 is the no-effect control and ±100 the full control effect; nearly all actives have a fitted effect of over 55% in size
Abeta yeast res – compounds reversing amyloid beta toxicity in yeast | yeast expressing A-beta42, growth rescue, OD600, 48 h; response scale: 0% DMSO, 100% iron-clioquinol control | Potency, µM (series often up to 46.1 µM), hits mostly activators | hit rate 0.063% among 410,000; further: nearly all actives have a fitted effect of over 55% in size
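Growth rescue measured by 600 nm absorbance after 48 h yeast culture at 30 C with compound. Values normalized between DMSO and an equimolar ferric chloride plus clioquinol control.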
aSyn rescue – alpha-synuclein toxicity inhibition in yeast. Yeast expressing alpha-synuclein, growth rescue, BacTiter-Glo, 24 h. Potency, µM (highest dose often 46.1 µM), for inactives: top-dose growth rescue (activation), hits mostly activators. hit rate 0.14% among 370,000. AID 652106; further: % of control where 0% means no effect; nearly all actives have a fitted effect of over 65% in size
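Screening used galactose-induced yeast with toxic alpha-synuclein levels, exposed to compound for 24 hr at 30 deg C. Cell growth, read with BacTiter-Glo luminescence, gave the measured signal.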
Numbers without * were called inactive; i = inactive; u = inconclusive; x = no result shown; ! = repeats disagree; [ ] = dose if it differs, or a comment. Rows were chosen to be rich in hits. Some 2.3% of all compounds tested hit in one or more screens of this group. Unless noted, the call rests on the fitted dose curve; in most records, active means well fitted curve in the direction sought with a large enough effect; inconclusive means small, poorly fitted or top-dose-only effect, or another doubt; inactive means no such curve, though single readings can be large; an effect the other way counts as inactive or inconclusive. Potency means the concentration at half of the fitted maximal effect.

SMILES	Chronic BCR inh	FUS suppressor	TDP43 rescue	uPA generation	Abeta yeast res	aSyn rescue
Cc1ccc(C)n1-n1cnc2sc3c(c2c1=O)CCC3	-1.4%	i	21.5%	1.4%	i	8.2%
CC(C)(C)Cc1c(-c2ccco2)nc2ccc(Cl)cn12	x	i	11.2µM*	x	i	u
COc1ccc(OC)c(NS(=O)(=O)c2ccc(Br)s2)c1	6.5%	i	22.4µM*	x	i	x
COc1ccc(C(=O)NCCc2csc(-c3ccc(Cl)cc3)n2)c(OC)c1	x	u	20µM*	x	i	x
O=C1N[C@@H](Cc2c[nH]c3ccccc23)COC(=O)[C@H](Cc2ccc(F)cc2)C/C=C\C[C@H]1CC(=O)N(CCO)Cc1ccccc1	u	u	-14.9%	u	i	5.0%
Cc1ccc(-c2ccc(CCC(=O)O)n2C(C)C)cc1	8.8%	i	35.5µM*	12.0%	i	1.8%
O=C(c1ccoc1)N1CCN(c2cc(-c3ccccc3)nc3cc(-c4ccccc4)nn23)CC1	x	i	17.8µM*	x	i	-1.0%
O=C(c1cn(Cc2ccccc2)nc1-c1cccnc1)N1CCc2ccccc2C1	0.2%	i	6.7%	-1.3%	i	2.0%[1.84 µM]
CCc1cccc(NC(=O)c2cccc3c2C(=O)N(CC2CCCO2)C3)c1 (stereo unspecified)	u	i	17.8µM*	u	i	-15.4%
Cc1nnc(Sc2nc3ccccc3o2)c2ccccc12	u	i	14.1µM*	-14.5%	i	u
CCc1nnc(NC(=O)c2nc(S(=O)(=O)Cc3ccc(C)cc3)ncc2Cl)s1	u	i	17.8µM*	-2.9%	i	15.7%
CC1CN(C(=O)CCC(=O)Nc2cc(F)ccc2F)c2ccccc2S1 (stereo unspecified)	x	i	11.2µM*	x	i	x
COc1cc(C(=O)NCC2CCCO2)ccc1OCc1ccccc1 (stereo unspecified)	4.1%	i	2.9%	3.6%	i	0.0%
Cc1cc(/C=N/O)c(C)n1-c1ccc(Br)cc1	5.3%	i	14.1%	7.5%	i	8.3%
Fc1ccccc1Cn1c(-c2ccccc2)nc2ccccc21	x	i	22.4µM*	x	i	x
O=C(NC1CCCCC1)NC1CC2CCC(C1)N2C(=O)NC1CCCCC1 (stereo unspecified)	-0.5%	x	x	x	x	x
CC(=O)c1cccc(S(=O)(=O)Nc2ccc3nc(C)sc3c2)c1	-2.7%	i	19.9%	-3.3%	i	1.0%
Cc1ccc(C(=O)N2CCN(c3cccc(C)c3C)CC2)o1	-7.1%	i	12.6µM*	-0.1%	i	5.2%
CCOC(=O)c1cnc2c(C)cccc2c1NCCc1ccc(OC)c(OC)c1	u	i	13.7%[9.22 µM]	0.9%	i	-15.9%
CCOC(=O)c1c(NC(=S)Nc2cccnc2)sc(C)c1C	15.6%	i	12.6µM*	x	i	6.1%
COc1ccc(-c2cc(C(F)(F)F)nc(S(=O)(=O)CCCC(=O)Nc3ccccc3C(F)(F)F)n2)cc1OC	x	i	31.6%	x	i	x
Nc1cc2c([N+](=O)[O-])cccc2o1	u	i	-5.6%	-3.4%	i	1.1%
O=C(C1CCCCC1)N1CCN=C1SCc1cccc([N+](=O)[O-])c1	u	i	17.8µM*	-3.2%	i	-13.8%
CC1(C(=O)NCCc2ccccc2)Cc2c(-c3ccc4c(c3)OCO4)ccnc2O1 (stereo unspecified)	x	i	21.5%	x	i	-0.8%
CC(C)CCn1cnc2c1c(=O)[nH]c(=O)n2Cc1ccccc1	-4.3%	i	15.3%	-5.6%	i	-9.0%
SMILES	Chronic BCR inh	FUS suppressor	TDP43 rescue	uPA generation	Abeta yeast res	aSyn rescue
N=C1SCC(=O)N1c1ncc(Cc2ccccc2Cl)s1	u	i	u	1.4%	i	10.6%
COc1ccc(Cc2c(-c3ccco3)nc3ccc(Cl)cn23)c(C)c1	x	i	22.4µM*	x	i	22.7%
O=S(=O)(Nc1ccc2c(c1)OCCO2)c1ccc2oc3ccccc3c2c1	1.3%	i	u	-5.8%	i	25.1µM*
COc1ccc(-c2cc(C(F)(F)F)nc(NCc3cccs3)n2)cc1	8.8%	i	-10.9%	7.1%	i	-2.6%
OC(c1ccccc1)c1nc(/C=C/c2ccccc2)cs1 (stereo unspecified)	x	i	14.1µM*	x	i	25.5%
Cc1cccc(Cn2c(Cc3ccccc3)nc3ccccc32)c1	-29.3%	i	u	-4.0%	i	-1.8%
O=c1cc(O)c2ccc(O)cc2o1	-17.3%	i	14.1µM*	6.9%	i	u
O=c1oc2cc(O)ccc2c2c1CCCC2	11.3%	i	12.6µM*	0.4%	i	14.5%
Fc1ccccc1N1CCN(Cc2nnc(-c3ccc4c(c3)OCO4)o2)CC1	x	i	u	x	i	x
CCc1ccc(NC(=O)CCc2c(C)n(C)c3cc(-c4ccccc4C)nn3c2=O)cc1	x	i	10.7%	x	i	x
COc1ccccc1N(Cc1ccccc1)S(=O)(=O)c1cccc(C(=O)NCC2CCCO2)c1 (stereo unspecified)	9.4%	u	-6.2%	16.6%	i	2.3%
C=CCc1c(C)nc2c(OC)cccc2c1Cl	u	i	14.9%	-4.7%	i	25.8%
CC(C)(C)n1nnnc1C(c1ccccc1)N1CCN(c2ccc(C(F)(F)F)cn2)CC1 (stereo unspecified)	x	i	35.5µM*	x	i	-1.2%
CCNc1c(NC(C)=O)c(=O)oc2ccccc12	0.1%	i	-18.6%	4.2%	i	-5.2%
Cc1ccc2nc(N(Cc3cccnc3)C(=O)C3CCCCC3)sc2c1	-1.7%	i	5.62µM*	x	i	x
Cc1ccc(OCCSc2nc(N)cc(N)n2)cc1	u	i	-20.1%	-5.1%	i	-17.2%
Cc1ccc(C)c(OCCC(=O)Nc2ccc3c(c2)OCO3)c1	-10.5%	x	11.2µM*	9.7%	i	-8.5%
CC1=C(C(=O)Nc2ccc(C(=O)NCCCN3CCCCC3)cc2)SCCO1	-0.7%	i	-1.7%	-3.9%	i	-5.2%
CC(C)N(Cc1nc(-c2ccc(Cl)cc2)no1)C(=O)c1ccco1	x	i	35.5µM*	x	i	x
CCNc1nc(NCC)n2c(SC(C(=O)Nc3cc(C)ccc3C)c3ccccc3)nnc2n1 (stereo unspecified)	0.6%	31.6µM*	-7.9%	-0.3%	i	-4.3%

Compound activity (PubChem BioAssay)
